The values below come from PubChem BioAssay (EPA / NIEHS).

Inconclusive results are not listed. Activity calls are given as the source filed them. How the source made its calls: active means hit-call score of the fitted dose curve at least 0.9, where 1 is the maximum; inconclusive means response in the unintended direction; inactive means score below 0.9.

The nature of this experiment: TOX21_p53_BLA_p2_viability: Viability Assessment in the Tox21 HCT-116 p53 Agonism Beta-lactamase Assay, Phase 2 (AID 2283591).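 Further: compound exposure lasted 16 h at 37 °C; actives lower the ATP signal meaning cytotoxicity.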 In outline:
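HCT116 p53-bla cells, 4000/well, dosed after 5 h plating (217-fold dilution of DMSO stocks) and incubated 16 h at 37C. Viability taken as cellular ATP by CellTiter-Glo luminescence after 30 min RT; signal loss marks cytotoxicity.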
Regarding `C=CC(=C)C`, the compound was classed as inactive.
Take `N#CNC#N`: the result was inactive.
With `O=C(Cl)C(Cl)(Cl)Cl`, the call was inactive.
In the case of `CN1CC[C@]23c4c5ccc(O)c4O[C@H]2[C@@H](O)C=C[C@H]3[C@H]1C5` it was “inactive”.
In the case of `CCCCCCC#N` it was “inactive”; in that of `O=[N+]([O-])c1cc(Cl)c(Cl)c(Cl)c1`, “inactive”.
In the case of `COP(=S)(OC)Oc1ccc([N+](=O)[O-])cc1Cl` it was “inactive”; in that of `O=NN1CCCCC1`, “inactive”; in that of `CN(C)C(=O)Oc1cc(OC(=O)N(C)C)cc(C(O)CNC(C)(C)C)c1` (centres undefined), “inactive”.
Turning to `CN1CC[C@]23c4c5ccc(O)c4O[C@H]2[C@@H](O)CC[C@H]3[C@H]1C5`, the compound was classed as inactive.
On to `CCCBr`, for which the call was inactive.
The same measure for `COc1cc(CC(C)N)cc2c1OCO2` (centres undefined): “inactive”; for `ClC=C(Cl)Cl`: “inactive”.
In the case of `CCCCCON=O` it was “inactive”; in that of `CN(C)CCCCCCN(C)C`, “inactive”; in that of `CCCCCCCC(=O)Cl`, “inactive”.
In the case of `CCCCCCCCP(=O)(O)O` it was “inactive”; in that of `O=C1NCN(c2ccccc2)C12CCN(CC1COc3ccccc3O1)CC2` (centres undefined), “inactive”; in that of `Cc1cccc(N)c1C`, “inactive”.
For `CC(C)(C)C(=O)Cl`, the result was inactive.
In the case of `CCCSC(=O)Cl` it was “inactive”; in that of `CNC(C)(C)Cc1ccccc1`, “inactive”.
In the case of `CCCCC(=O)Cl` it was “inactive”; in that of `Cc1nnc2n1-c1ccc(Cl)cc1C(c1ccccc1)=NC2`, “inactive”; in that of `NCc1cccnc1`, “inactive”.
In the case of `ClC(Cl)=C(Cl)Cl`, the compound was called inactive.
The same measure for `c1ccc(C2(c3ccccc3)CC2C2=NCCN2)cc1` (centres undefined): “inactive”; for `c1ccc(CN2CCNCC2)cc1`: “inactive”; for `CCN(C(C)=O)c1cccc(-c2ccnc3c(C#N)cnn23)c1`: “inactive”.
The same measure for `Nc1ccccc1Cl`: “inactive”.
In the case of `Oc1ccc2c3c1O[C@H]1[C@@H](O)CC[C@@]4(O)[C@@H](C2)N(CC2CCC2)CC[C@]314` it was “inactive”.
Consider `CNC(=O)Oc1ccccc1C(C)C`, for which the compound was called inactive.
The same measure for `CCN(CC)CCOC(=O)C(C)(c1ccccc1)c1ccccc1`: “inactive”.
In the case of `CS(=O)(=O)Cl` it was “inactive”; in that of `Brc1ccccc1`, “inactive”; in that of `CCC1(CC)C(=O)C=CNC1=O`, “inactive”.
As to `C[C@H](CN1CCOCC1)C(C(=O)N1CCCC1)(c1ccccc1)c1ccccc1`, the compound was classed as inactive.
The same measure for `O=[N+]([O-])c1ccccc1-c1ccccc1`: “inactive”; for `CC(=O)[C@H]1CC[C@H]2[C@@H]3CC[C@H]4C[C@H](O)CC[C@]4(C)[C@H]3C(=O)C[C@]12C`: “inactive”.
